Measured values reported in PubChem BioAssay (NCATS).
Inconclusive results are not listed. Activity calls are given as the source filed them. Calls follow the shape of the dose curve; as a rule, active = well fitted inhibition curve with a large enough effect; inconclusive = small, poorly fitted or top-dose-only effect; inactive = flat fitted curve, though single readings scatter.

Key:
Test in all cases: qHTS profiling for inhibitors of Plasmodium falciparum proliferation (AID 504749); also: nearly all actives have a fitted effect of over 60% in size
Conditions in all cases: P. falciparum in erythrocytes, SYBR Green DNA, 72 h; series mostly up to 28.7 µM
CP291 = system: CP291
Procedure, shortened: (§1)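 Fluorescence of SYBR Green-bound parasite DNA, read at 485/535 nm, served as the growth measure. Infected erythrocytes were cultured with compound 72 h; artemisinin (0.29 uM) and DMSO wells defined the normalization range.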

CP297 = system: CP297
Procedure, shortened: as §1

CP305 = system: CP305
Procedure, shortened: as §1

CP315 = system: CP315
Procedure, shortened: as §1

CP325 = system: CP325
Procedure, shortened: as §1

CP329 = system: CP329
Procedure, shortened: as §1

CP335 = system: CP335
Procedure, shortened: as §1

DFO2036 = system: DFO2036
Procedure, shortened: as §1

DIV17 = system: DIV17
Procedure, shortened: as §1

DIV30 = system: DIV30
Procedure, shortened: as §1

Dd2 = system: Dd2
Procedure, shortened: as §1

ECU = system: ECU
Procedure, shortened: as §1

FAB9 = system: FAB9
Procedure, shortened: as §1

GB4 = system: GB4
Procedure, shortened: as §1

HB3 = system: HB3
Procedure, shortened: as §1

ICS = system: ICS
Procedure, shortened: as §1

JCK = system: JCK
Procedure, shortened: as §1

N140 = system: N140
Procedure, shortened: as §1

P93_24 = system: P93_24
Procedure, shortened: as §1

DIV14 = system: DIV14
Procedure, shortened: as §1
Potency is read from the fitted curve at half-maximal effect.

SMILES | Potency (CP291) | Potency (CP297) | Potency (CP305) | Potency (CP315) | Potency (CP325) | Potency (CP329) | Potency (CP335) | Potency (DFO2036) | Potency (DIV17) | Potency (DIV30) | Potency (Dd2) | Potency (ECU) | Potency (FAB9) | Potency (GB4) | Potency (HB3) | Potency (ICS) | Potency (JCK) | Potency (N140) | Potency (P93_24) | Potency (DIV14)
CC(=O)Nc1nnc(S(N)(=O)=O)s1 | inactive | inactive | inactive | inactive | inactive | inactive | inactive | inactive | inactive | inactive | inactive | inactive | inactive | inactive | inactive | inactive | inactive | inactive | inactive | 
CCCC(C(=O)OCCN(CC)CC)(c1ccccc1)c1ccccc1 | 13.5 µM (active) |  |  |  |  |  | 8.49 µM (active) |  | 7.57 µM (active) | 13.5 µM (active) | 14.1 µM (active) | 10 µM (active) |  | 10.7 µM (active) |  | 5.62 µM (active) |  |  |  | 8.49 µM (active)
Cc1nc2sccn2c(=O)c1CCN1CCC(=C(c2ccc(F)cc2)c2ccc(F)cc2)CC1 |  |  | inactive | inactive | inactive | inactive |  |  | 16.9 µM (active) |  |  |  | inactive |  |  | 8.91 µM (active) |  |  |  | 
CC(C)COCC(CN(Cc1ccccc1)c1ccccc1)N1CCCC1 (stereo unspecified) |  |  |  |  | inactive | inactive |  |  | inactive |  |  | inactive | inactive |  | inactive |  | inactive |  | inactive | inactive
NC(N)=NC(=O)Cc1c(Cl)cccc1Cl |  |  |  |  |  | 6.01 µM (active) | 9.53 µM (active) | 10 µM (active) | inactive |  |  |  |  | 6.75 µM (active) |  | 7.94 µM (active) |  |  |  | inactive
CN(C)C/C=C(/c1ccc(Br)cc1)c1cccnc1 |  |  | inactive | inactive | inactive | inactive | inactive | inactive | inactive | inactive | 12.6 µM (active) |  | inactive |  | inactive |  | inactive | inactive |  | 
Cc1nc2ccccn2c(=O)c1CCN1CCC(C(=O)c2ccc(F)cc2)CC1 |  | inactive | inactive | inactive | inactive | inactive |  | inactive |  |  |  | inactive | inactive |  | inactive | 8.91 µM (active) | inactive | inactive |  | 6.75 µM (active)
c1cc(CN2CCCCC2)cc(OCCCNc2nc3ccccc3s2)c1 |  |  |  |  |  |  |  |  |  |  | 6.31 µM (active) |  | inactive |  |  |  | inactive |  |  | 
CCOC(=O)c1cnc2c(cnn2CC)c1NN=C(C)C | inactive |  | inactive | inactive | inactive | inactive | inactive | inactive |  | inactive | inactive | inactive | inactive | inactive | inactive |  | inactive | inactive | inactive | 
CN(C)CCN(Cc1cccs1)c1ccccn1 |  | 3.38 µM (active) |  | inactive |  |  | 8.49 µM (active) |  | 6.01 µM (active) |  | 3.98 µM (active) | inactive | inactive | 3.79 µM (active) | inactive |  |  | 11.2 µM (active) | 7.94 µM (active) | 6.75 µM (active)
COc1ccc(CN(CCN(C)C)c2ccccn2)cc1 | inactive |  | inactive | inactive | inactive | inactive |  | inactive |  |  |  | inactive | inactive | 6.01 µM (active) | inactive | inactive | 1.26 µM (active) |  | inactive | 
CCN(CC)CCOCCOC(=O)C1(c2ccccc2)CCCC1 |  | 6.75 µM (active) | 13.5 µM (active) | inactive | 15.1 µM (active) | inactive | 9.53 µM (active) | 12.6 µM (active) | 3.79 µM (active) | 7.57 µM (active) | 2.51 µM (active) | 11.2 µM (active) |  | 6.01 µM (active) | 12.6 µM (active) | 1.41 µM (active) |  | 7.08 µM (active) | 6.31 µM (active) | 2.39 µM (active)
CC1=C(C)C(=O)C(CCCCC#CCCCC#CCO)=C(C)C1=O |  | 15.1 µM (active) |  |  |  |  | 13.5 µM (active) |  | 6.01 µM (active) | 7.57 µM (active) |  | 2.82 µM (active) | inactive | 7.57 µM (active) |  | 2.24 µM (active) |  | 7.94 µM (active) | 5.01 µM (active) | 5.36 µM (active)
COc1ccc(CCN(C)CCCC(C#N)(c2cc(OC)c(OC)c(OC)c2)C(C)C)cc1OC (stereo unspecified) |  |  |  |  |  |  |  |  | 13.5 µM (active) |  | 5.62 µM (active) |  | inactive |  |  | 7.94 µM (active) |  |  |  | 
CCc1cccc(N(C)C(N)=Nc2cccc3ccccc23)c1 |  |  |  | inactive |  |  |  |  | 1.35 µM (active) | 7.57 µM (active) | 3.16 µM (active) | 7.94 µM (active) | inactive | 5.36 µM (active) | inactive | 2.82 µM (active) |  |  |  | 1.51 µM (active)
COc1cc(C(=O)OCCCN2CCCN(CCCOC(=O)c3cc(OC)c(OC)c(OC)c3)CC2)cc(OC)c1OC |  |  |  |  |  |  | 4.78 µM (active) |  | 12 µM (active) |  | 12.6 µM (active) | 8.91 µM (active) |  | 13.5 µM (active) |  | 8.91 µM (active) |  | 12.6 µM (active) | 10 µM (active) | 9.53 µM (active)
CC(=O)[C@]1(O)Cc2c(O)c3c(c(O)c2[C@@H](O[C@H]2C[C@H](N)[C@H](O)[C@H](C)O2)C1)C(=O)c1ccccc1C3=O | 9.53 µM (active) |  | 8.49 µM (active) | 15.1 µM (active) |  | 10.7 µM (active) | 1.69 µM (active) | 3.55 µM (active) | 4.78 µM (active) |  | 0.158 µM (active) | 7.94 µM (active) | 11.2 µM (active) | 4.78 µM (active) | 4.47 µM (active) | 1.78 µM (active) | 8.91 µM (active) | 4.47 µM (active) | 4.47 µM (active) | 4.78 µM (active)
O=C1NCN(c2ccccc2)C12CCN(CCCC(c1ccc(F)cc1)c1ccc(F)cc1)CC2 |  |  | 7.57 µM (active) |  |  | 4.78 µM (active) | 4.78 µM (active) | 7.08 µM (active) | 6.75 µM (active) |  | 5.01 µM (active) | 5.62 µM (active) | inactive | 6.75 µM (active) | 7.08 µM (active) | 3.98 µM (active) |  | 5.62 µM (active) | 4.47 µM (active) | 7.57 µM (active)
NC(N)=N/N=C/c1c(Cl)cccc1Cl |  |  |  |  |  |  |  |  |  |  |  |  |  | 12 µM (active) |  | 8.91 µM (active) | inactive |  |  | 
